According to PubChem BioAssay (NCATS):
Inconclusive results are not listed. A call without a number means that no potency is given here. Unmarked numbers belong to inactive results. Calls of active or inactive are those of the source. Calls follow the shape of the dose curve; as a rule, active = well fitted cell-killing curve with a large enough effect; inconclusive = small, poorly fitted or top-dose-only effect, or effect the other way; inactive = flat fitted curve, though single readings scatter.

Experiments:
Assay in all cases: Primary qHTS to identify gynecologic anti-cancer compounds using libraries of approved drugs and bioactive compounds (AID 1345084); also: nearly all actives have a fitted effect of over 55% in size
Settings in all cases: Gynecologic cancer cell panel viability, ATPlite luminescence, 48 h; series mostly up to 57.5 µM
PA-1 = system: PA-1
How it was run: (§1)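 Five-concentration response, 48 h; readout is ATP-driven luciferase luminescence.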

Tov-21-G = system: Tov-21-G
How it was run: as §1

Tov112D = system: Tov112D
How it was run: as §1
Potency is read from the fitted curve at half-maximal effect.

Compound	Potency (PA-1)	Potency (Tov-21-G)	Potency (Tov112D)	activity change, negative = cytotoxicity (PA-1)	activity change, negative = cytotoxicity (Tov-21-G)	activity change, negative = cytotoxicity (Tov112D)
CCCC1(c2ccccc2)NC(=O)N(CC(=O)N(C)Cc2c(F)cccc2Cl)C1=O (centres undefined)	inactive	inactive	inactive			
O=S(=O)(c1ccc(S(=O)(=O)n2cnc3ccccc32)cc1)N1CCCCCC1	inactive	inactive	inactive			
CC(=O)O[C@@H]1[C@@H](O)[C@H](O[C@H]2CC[C@]34C[C@]35CC[C@]3(C)[C@@H]([C@@]6(C)CC[C@@H](C(C)(C)O)O6)[C@@H](O)C[C@@]3(C)[C@@H]5C[C@H](O[C@@H]3O[C@H](CO)[C@@H](O)[C@H](O)[C@H]3O)[C@H]4C2(C)C)OC[C@H]1O	inactive	inactive	inactive			
Cc1nc(C)c(-c2ccc(C3CCC(CC(=O)O)CC3)cc2)nc1C(N)=O (centres undefined)	inactive	inactive	inactive			
CC1(C)CC[C@]2(C(=O)O[C@@H]3O[C@H](CO)[C@@H](O)[C@H](O)[C@H]3O)CC[C@]3(C)C(=CCC4[C@@]5(C)C[C@@H](O)[C@H](O)[C@](C)(C(=O)O)C5CC[C@]43C)C2C1O (some centres undefined)	inactive	inactive	inactive			
CC(C)=CCC[C@](C)(O[C@@H]1O[C@H](CO[C@@H]2O[C@H](CO)[C@@H](O)[C@H](O)[C@H]2O)[C@@H](O)[C@H](O)[C@H]1O)C1CC[C@]2(C)[C@@H]1[C@H](O)CC1[C@@]3(C)CC[C@H](O[C@@H]4O[C@H](CO)[C@@H](O)[C@H](O)[C@H]4O[C@@H]4O[C@H](CO)[C@@H](O)[C@H](O)[C@H]4O)C(C)(C)[C@@H]3CC[C@]12C (some centres undefined)				0.278% [at 11.6 µM]	1.55% [at 11.6 µM]	0.741% [at 11.6 µM]
COc1c(Nc2ncc(Cl)c(N[C@H]3[C@@H](C(N)=O)[C@@H]4C=C[C@H]3C4)n2)ccc2c1CC[C@@H](N1CCOCC1)CC2	inactive	inactive	inactive			
CC[C@@H](N)CNc1ccnc(-c2cc(-c3cnn(C)c3)ccc2O)n1	7.94 µM (active)	8.91 µM (active)	10 µM (active)			
OC[C@H]1O[C@@H](O[C@H]2[C@H](OCc3ccccc3)O[C@H](CO[C@@H]3OC[C@@H](O)[C@H](O)[C@H]3O)[C@@H](O)[C@@H]2O)[C@H](O)[C@@H](O)[C@@H]1O	inactive	inactive	inactive			
COC(=O)C1=CO[C@@H](O[C@@H]2O[C@H](CO)[C@@H](O)[C@H](O)[C@H]2O)[C@@H]2C(COC(C)=O)=C[C@H](O)[C@H]12	inactive	inactive	inactive			
C=C1C(OC(C)=O)CCC2(C)CC3(OC)OC(=O)C(C)=C3CC12 (centres undefined)	inactive	inactive	inactive			
O=C(O)c1ccccc1NC(=O)N1CCC(c2ccccc2C(F)(F)F)CC1	inactive	inactive	inactive			
N=c1nc2n(cc1F)C1OC(CO)C(O)C1O2 (centres undefined)	0.891 µM (active)	inactive	1.41 µM (active)			
O=C(O)[C@@H]1C[C@H]2C[C@@H](CCc3nn[nH]n3)CC[C@H]2CN1	inactive	inactive	inactive			
COc1cccc(-c2cc(NCc3ccc4c(c3)OCO4)nc(N)n2)c1	1 µM (active)	1 µM (active)	0.447 µM (active)			
CC/C=C/CC1=C(CCCCC(CCC(=O)O)OC(C)=O)CCC1=O (centres undefined)	inactive	inactive	inactive			
Cc1cc(O)cc(O[C@@H]2O[C@H](CO)[C@@H](O)[C@H](O)[C@H]2O)c1	inactive	inactive	inactive			
CCCNc1ccc2ncc(-c3ccc4[nH]ncc4c3)n2n1	2.82 µM (active)	3.16 µM (active)	3.55 µM (active)			
CN(C)c1ccc2c(c1)OC(N)=C(C#N)C2c1cccc(C(F)(F)F)c1 (centres undefined)	0.178 µM (active)	0.251 µM (active)	0.316 µM (active)			
CC1=CCC2C(C)(C)CCC[C@]2(C)[C@@]12CC[C@](C)(CC(=O)O)O2 (some centres undefined)	inactive	inactive	inactive			
C[C@H](C/C=C/C(C)(C)O)[C@H]1CC[C@@]2(C)[C@@H]3[C@@H](O[C@@H]4O[C@H](CO)[C@@H](O)[C@H](O)[C@H]4O)C=C4C(CC[C@H](O)C4(C)C)[C@]3(C=O)CC[C@]12C (some centres undefined)	inactive	inactive	inactive			
COC(=O)C1=C2Nc3ccccc3C23CCN2CCCC(C(C)O)(C1)C23 (centres undefined)	inactive	inactive	inactive			
CC1(C)CC[C@]2(C(=O)O)CC[C@]3(C)C(=CCC4[C@@]5(C)C[C@@H](O)[C@H](O)C(C)(C)C5CC[C@]43C)C2C1 (some centres undefined)	inactive	inactive	inactive			
